Test results taken from the supplement of paper PMC8975748.
Structures can show the parent of a compound that is named as a salt. ± gives the standard deviation of the averaged measurements.

Tests used:
[1] = system: Saccharomyces cerevisiae BY4741 SeMeCo community; test: mean cell size (pixel area) (pixels); higher = larger cells; settings: 10 µM; 24 h; SM minimal medium
Method in brief: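 A Saccharomyces cerevisiae BY4741 community carrying four plasmids, each with a fluorescent marker and each complementing one auxotrophy, was exposed for 24 h to drug at a final 10 µM in SM medium in acoustically predosed 384-well plates. The overnight preculture (OD600 = 1.0) was diluted to OD600 = 0.3 before 70 µl was added per well. Cells were then fixed with paraformaldehyde, imaged by automated confocal microscopy and analysed in Harmony to derive mean cell pixel area per well, averaged over 3 replicates. Same SeMeCo high-content imaging drug screen: Selleck FDA-approved drugs at 10 µM, 24 h in SM medium, 384-well plates, 3 replicates.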

[2] = system: Saccharomyces cerevisiae BY4741 SeMeCo community; test: z-score of subpopulation abundance vs DMSO median, subpopulation auxotrophic for M; higher = larger share of this subpopulation than in DMSO controls; settings: 10 µM; 24 h; SM minimal medium; subpopulation (auxotrophy): M
Method in brief: (§1)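 A Saccharomyces cerevisiae BY4741 community carried four plasmids, each restoring one auxotrophy and encoding a distinct fluorescent protein. It was pre-grown overnight to OD600 1.0, diluted to 0.3, and 70 µl was added to 384-well plates acoustically predosed with library drugs (10 µM final), then grown 24 h in minimal SM medium. Cells were paraformaldehyde-fixed and imaged by automated confocal microscopy, with single-auxotroph fluorescent strains setting thresholds and autofluorescence correction. Each subpopulation's abundance was scored as a z-score against the vehicle-well median.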

[3] = system: Saccharomyces cerevisiae BY4741 SeMeCo community; test: z-score of subpopulation abundance vs DMSO median, subpopulation auxotrophic for L; higher = larger share of this subpopulation than in DMSO controls; settings: 10 µM; 24 h; SM minimal medium; subpopulation (auxotrophy): L
Method in brief: as §1

[4] = system: Saccharomyces cerevisiae BY4741 SeMeCo community; test: z-score of subpopulation abundance vs DMSO median, subpopulation auxotrophic for U; higher = larger share of this subpopulation than in DMSO controls; settings: 10 µM; 24 h; SM minimal medium; subpopulation (auxotrophy): U
Method in brief: as §1

[5] = system: Saccharomyces cerevisiae BY4741 SeMeCo community; test: z-score of subpopulation abundance vs DMSO median, subpopulation auxotrophic for H; higher = larger share of this subpopulation than in DMSO controls; settings: 10 µM; 24 h; SM minimal medium; subpopulation (auxotrophy): H
Method in brief: as §1

[6] = system: Saccharomyces cerevisiae BY4741 SeMeCo community; test: z-score of subpopulation abundance vs DMSO median, subpopulation auxotrophic for LU; higher = larger share of this subpopulation than in DMSO controls; settings: 10 µM; 24 h; SM minimal medium; subpopulation (auxotrophy): LU
Method in brief: as §1

[7] = system: Saccharomyces cerevisiae BY4741 SeMeCo community; test: z-score of subpopulation abundance vs DMSO median, subpopulation auxotrophic for LM; higher = larger share of this subpopulation than in DMSO controls; settings: 10 µM; 24 h; SM minimal medium; subpopulation (auxotrophy): LM
Method in brief: as §1

[8] = system: Saccharomyces cerevisiae BY4741 SeMeCo community; test: z-score of subpopulation abundance vs DMSO median, subpopulation auxotrophic for HM; higher = larger share of this subpopulation than in DMSO controls; settings: 10 µM; 24 h; SM minimal medium; subpopulation (auxotrophy): HM
Method in brief: as §1

[9] = system: Saccharomyces cerevisiae BY4741 SeMeCo community; test: z-score of subpopulation abundance vs DMSO median, subpopulation auxotrophic for HU; higher = larger share of this subpopulation than in DMSO controls; settings: 10 µM; 24 h; SM minimal medium; subpopulation (auxotrophy): HU
Method in brief: as §1

[10] = system: Saccharomyces cerevisiae BY4741 SeMeCo community; test: z-score of subpopulation abundance vs DMSO median, subpopulation auxotrophic for UM; higher = larger share of this subpopulation than in DMSO controls; settings: 10 µM; 24 h; SM minimal medium; subpopulation (auxotrophy): UM
Method in brief: as §1

[11] = system: Saccharomyces cerevisiae BY4741 SeMeCo community; test: z-score of subpopulation abundance vs DMSO median, subpopulation auxotrophic for HL; higher = larger share of this subpopulation than in DMSO controls; settings: 10 µM; 24 h; SM minimal medium; subpopulation (auxotrophy): HL
Method in brief: as §1

[12] = system: Saccharomyces cerevisiae BY4741 SeMeCo community; test: z-score of subpopulation abundance vs DMSO median, subpopulation auxotrophic for HLU; higher = larger share of this subpopulation than in DMSO controls; settings: 10 µM; 24 h; SM minimal medium; subpopulation (auxotrophy): HLU
Method in brief: as §1

[13] = system: Saccharomyces cerevisiae BY4741 SeMeCo community; test: z-score of subpopulation abundance vs DMSO median, subpopulation auxotrophic for HLM; higher = larger share of this subpopulation than in DMSO controls; settings: 10 µM; 24 h; SM minimal medium; subpopulation (auxotrophy): HLM
Method in brief: as §1

[14] = system: Saccharomyces cerevisiae BY4741 SeMeCo community; test: z-score of subpopulation abundance vs DMSO median, subpopulation auxotrophic for HUM; higher = larger share of this subpopulation than in DMSO controls; settings: 10 µM; 24 h; SM minimal medium; subpopulation (auxotrophy): HUM
Method in brief: as §1

[15] = system: Saccharomyces cerevisiae BY4741 SeMeCo community; test: z-score of subpopulation abundance vs DMSO median, subpopulation auxotrophic for LUM; higher = larger share of this subpopulation than in DMSO controls; settings: 10 µM; 24 h; SM minimal medium; subpopulation (auxotrophy): LUM
Method in brief: as §1

[16] = system: Saccharomyces cerevisiae BY4741 SeMeCo community; test: z-score of subpopulation abundance vs DMSO median, subpopulation auxotrophic for HLUM; higher = larger share of this subpopulation than in DMSO controls; settings: 10 µM; 24 h; SM minimal medium; subpopulation (auxotrophy): HLUM
Method in brief: as §1

[17] = system: Saccharomyces cerevisiae BY4741 SeMeCo community; test: z-score of prototroph abundance vs DMSO median; higher = larger share of this subpopulation than in DMSO controls; settings: 10 µM; 24 h; SM minimal medium; subpopulation (auxotrophy): Prototroph
Method in brief: as §1

| Compound | mean cell size [1] | z-score of subpopulation abundance [2] | z-score of subpopulation abundance [3] | z-score of subpopulation abundance [4] | z-score of subpopulation abundance [5] | z-score of subpopulation abundance [6] | z-score of subpopulation abundance [7] | z-score of subpopulation abundance [8] | z-score of subpopulation abundance [9] | z-score of subpopulation abundance [10] | z-score of subpopulation abundance [11] | z-score of subpopulation abundance [12] | z-score of subpopulation abundance [13] | z-score of subpopulation abundance [14] | z-score of subpopulation abundance [15] | z-score of subpopulation abundance [16] | z-score of prototroph abundance [17] |
| --- | --- | --- | --- | --- | --- | --- | --- | --- | --- | --- | --- | --- | --- | --- | --- | --- | --- |
| CO/N=C(\C(=O)N[C@@H]1C(=O)N2C(C(=O)[O-])=C(C[N+]3(C)CCCC3)CS[C@H]12)c1csc(N)n1 [Cefepime Dihydrochloride Monohydrate] | 12.4 ± 0.19 | 0.62 | 0.49 | -0.42 | 0.4 | 0.05 | 0.72 | 1.14 | -0.45 | 0.07 | 0.83 | 0.65 | 0.34 | 0.6 | 1.06 | 0.19 |  |
| Oc1ccc([C@H]2COc3cc(O)ccc3C2)cc1 [Equol] | 12.4 ± 0.17 | 0.37 | -0.21 | -0.12 |  | -0.26 | 0.45 | 0.47 | -0.01 | 0.05 | -0.02 | 0 | -0.88 | -0.27 | -0.14 | 0.35 |  |
| CCCCCc1ccc(C)cc1O [Amylmetacresol] | 12.4 ± 0.14 | -0.65 | 0.4 | 0.39 | -0.64 | 0.24 | -0.71 | -0.5 | -0.1 | -0.13 | -0.02 | 0.35 | 0.52 | -0.2 | 0.11 | 0.41 | -0.1 |
| CN1CCN(C2=Nc3cc(Cl)ccc3Nc3ccccc32)CC1 [Clozapine] | 12.4 ± 0.21 | -0.47 | -0.41 | 0.17 | -0.49 | -1.03 | -0.26 | -0.07 | -0.45 |  | 0.94 | -0.01 | -0.52 | 0.23 | 0.32 | -0.29 | 0.32 |
| CC[N+](C)(C)c1cccc(O)c1 [Edrophonium chloride] | 12.28 ± 0.12 | 0.34 | -0.53 | 1.2 | -1.41 | 1.17 | -0.05 | -0.15 | -0.07 | 0.7 | -0.46 | -0.56 | -0.47 | 0.76 | 0.48 | 0.62 |  |
| NC(=O)[C@@H]1CC[C@@H]2CN1C(=O)N2OS(=O)(=O)O [Avibactam sodium] | 12.68 ± 0.1 | 0.79 | 0.6 | 0.13 | -0.62 | 1.12 | 0.78 | 0.85 | -0.2 | 0.5 | -0.05 | 0.1 | 0.54 | -0.02 | 0.46 | 1.05 | -0.66 |
| Clc1ccccc1C(c1ccccc1)(c1ccccc1)n1ccnc1 [Clotrimazole] | 11.89 ± 0.097 | 4.9 | -2.83 | -0.04 |  | -0.93 | 1.9 | 6.05 | 6.35 |  | 3.58 | 3.78 | 15.2 | 7.76 | 5.41 | 9.79 | -9.07 |
